AHR act: human AHR activation | P35869 | AHR-responsive luciferase reporter cells, luminescence | activation, % at 5 µM | 320,000 tested, 2.5% active | AID 2796; in the data active = activation above about 47%
AI-2 QS mod: modulates the Vibrio harveyi AI-2 quorum sensing system; Vibrio harveyi JMH597 AI-2 luminescence/OD600 ratio, 9 h; active compounds read low; strain lacks LuxN and CqsS sensors; 0 = neutral-control median; activity change, % at 7.5 µM; 300,000 tested, 0.4% active; AID 2094; in the data active = activity change below about -75%, passing the limit was not always enough;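 note: luminescence divided by OD600 gain over 9 h not by final OD600 alone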
Cardio protect: protects H9c2 cardiomyocytes from peroxide injury; 360,000 tested, 0.63% active; protection from H2O2 cell death, % at 20 µM; H2O2 injury protection, ATPLite, 2 h;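 active = compounds giving at least 50% protection of heart cells from peroxide-induced death in the single-dose screen, raw or plate-pattern-corrected value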
GRIN3A LBD mod: NR3A (human) ligand-binding domain modulation; Tm shift relative to glycine control, % at 25 µM; NR3A LBD differential scanning fluorimetry, Tm shift; 0% = protein alone, 100% = glycine-bound protein; 340,000 tested, 2.5% active;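 active = melting temperature shift of at least 10% of the positive control shift, at one fixed dose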
NTR1 agonist: activates human neurotensin receptor 1. NTR1-U2OS beta-arrestin-GFP spot imaging, agonist mode. activation, % at 20 µM. P30989. 330,000 tested, 0.17% active;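 active = activation at or above 40% of the spot to cytoplasm intensity ratio, with at least 20 cells analyzed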
Target sequence (P30989 whole entry, looked up): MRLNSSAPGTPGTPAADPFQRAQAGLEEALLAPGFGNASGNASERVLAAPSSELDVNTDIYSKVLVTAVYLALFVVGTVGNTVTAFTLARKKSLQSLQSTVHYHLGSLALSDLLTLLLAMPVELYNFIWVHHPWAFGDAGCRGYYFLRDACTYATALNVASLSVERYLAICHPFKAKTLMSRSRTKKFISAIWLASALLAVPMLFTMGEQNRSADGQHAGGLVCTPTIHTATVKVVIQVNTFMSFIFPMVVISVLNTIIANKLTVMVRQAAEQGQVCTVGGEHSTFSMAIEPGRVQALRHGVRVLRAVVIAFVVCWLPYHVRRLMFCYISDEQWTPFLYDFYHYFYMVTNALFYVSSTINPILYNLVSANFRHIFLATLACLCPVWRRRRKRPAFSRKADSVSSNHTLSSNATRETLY
Mot1-301 SUMO: inhibitors of SUMOylation pathway: yeast Mot1-301 growth rescue; S. cerevisiae Mot1-301 growth rescue, ATP luminescence, 38.5C; percent above DMSO median, 100 means doubled; growth rescue, % at 18.8 µM; 320,000 tested, 1% active;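 active = every valid replicate shows activation above 250% relative to neutral control wells; inactive = the rest, any valid replicate at or below 250%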
Each line names hits and unclear results; the compound was inactive in the other large screens. Only some compounds are listed: those with a hit (about 6.2% of all), similar ones and a draw of the others.

O=C(Nc1ccc(NC(=S)NC(=O)c2cccs2)cc1)c1ccccc1	GRIN3A LBD mod 26
CCN1C(=O)C(=O)N(CC(=O)c2cc(C)n(C3CC3)c2C)C1=O	none (no result: AI-2 QS mod)
COCCCNc1c2c3c(cccc3[nH]c1=O)C(=O)c1ccccc1-2	AHR act 70 (no result: AI-2 QS mod)
CCCc1nc2ccccc2c(=O)n1/N=C/c1c(C)[nH]n(-c2ccc(C)cc2)c1=O	AHR act 58.5
CCOC(=O)/C(=C\C=C1/Sc2ccccc2N1CC)C(C)=O	AHR act 53 (no result: NTR1 agonist)
O=C(NCc1ccccc1Cl)c1csc([C@@H]2C[C@H](O)[C@@H](CO)O2)n1	none (no result: AHR act, AI-2 QS mod, GRIN3A LBD mod, NTR1 agonist, Mot1-301 SUMO)
COc1ccccc1C(=O)NCC(=O)N1CCN(S(=O)(=O)c2ccc3c(c2)OCCO3)CC1	GRIN3A LBD mod 13.4
Cc1cc(=O)oc2cc(OC(=O)c3ccco3)ccc12	none (no result: AHR act, NTR1 agonist, Mot1-301 SUMO)
CCN(CC(=O)Nc1ccc(NC(C)=O)cc1)C(=O)/C=C/c1cn(-c2ccccc2)nc1-c1ccc(F)cc1	GRIN3A LBD mod 13.7
CSc1ncc(Cl)c(C(=O)NCc2ccc3c(c2)OCO3)n1	AHR act 74
COc1cccc(N2CCN(C(=O)c3ccc(OC)c(S(=O)(=O)NC4CC4)c3)CC2)c1	none (no result: AHR act, AI-2 QS mod, GRIN3A LBD mod, NTR1 agonist, Mot1-301 SUMO)
CN(C)c1ccc(NS(=O)(=O)c2cc(Cl)ccc2Cl)cc1	none
CSc1ncnc2c1ncn2CCCN1CCN(C(=O)C2CC2)CC1	none (no result: AHR act, AI-2 QS mod, GRIN3A LBD mod, NTR1 agonist, Mot1-301 SUMO)
O=[N+]([O-])c1ccc(/C=N/Nc2ccnc3cc(Cl)ccc23)o1	AI-2 QS mod -185, GRIN3A LBD mod 17
CCOc1ccc(CCNC(=O)CSCC(=O)Nc2ccc(OC)cc2)cc1OCC	none (no result: AI-2 QS mod)
CCC(CC)c1nnc(NC(=O)c2cccc(S(=O)(=O)N3CCc4ccccc43)c2)s1	none
O=C(CCC1CCCCC1)NCCS(=O)(=O)N1CCN(c2ccc(F)cc2)CC1	GRIN3A LBD mod 14
CC1CC(C)CN(C(=O)COC(=O)c2ccc3c(c2)OCCO3)C1 (stereo not given)	none (no result: AI-2 QS mod)
CN1C(=O)c2cccc3c(Br)ccc(c23)C1=O	none
O=C(CSc1nc2ncccc2[nH]1)Nc1ccc2c(c1)OCO2	none
CCOc1ccc(/C=N/NC(=O)Nc2ccccc2)cc1	AHR act 60.8
C=CCSc1nncn1/N=C/c1ccc(OC)cc1	AHR act 58
CCc1ccc([C@@H]2CC=C(C(=O)O)[C@H](c3ccc(C)cc3)N2S(=O)(=O)c2ccc(C)cc2)cc1	none (no result: AI-2 QS mod, Mot1-301 SUMO)
COc1ccc(CC(N)c2csc(Nc3nccc(C(F)(F)F)n3)n2)cc1 (stereo not given)	none (no result: AHR act, AI-2 QS mod, GRIN3A LBD mod, NTR1 agonist, Mot1-301 SUMO)
C/C(=N\NC(=O)c1ccccc1)c1ccc(-n2ccnc2)cc1	none
Cn1c(=O)c2c(nc(N3CCc4ccccc4C3)n2Cc2ccc(Br)cc2)n(C)c1=O	GRIN3A LBD mod 10.9
O=c1[nH]c(C2CCN(S(=O)(=O)c3ccc(C(F)(F)F)cc3)CC2)nc2c1nnn2Cc1ccccc1	none
COc1ccc(N/N=C(\C#N)C(=N)SCc2ccccc2)cc1	GRIN3A LBD mod 29 (no result: AHR act, NTR1 agonist, Mot1-301 SUMO)
Cc1cc(N(C)N)nc(NC(=O)NS(=O)(=O)c2ccccc2Cl)n1	none (no result: GRIN3A LBD mod)
N#CC1=C(N)NC(SCC(=O)Nc2ccc(Br)cc2)=C(C#N)C12CCCCC2	GRIN3A LBD mod 31
C/C(=N/O)c1cccc(N2Cc3ccccc3C2)c1	none
Cc1ccccc1N(CC(=O)NCC1CCCO1)C(=O)CCC(=O)Nc1nccs1 (stereo not given)	none
COc1cc2nc(C3CCC3)nc(N3CCN(c4ccccc4OC)CC3)c2cc1OC	none (no result: NTR1 agonist)
CCOc1ccc(C(=O)Nc2ccccc2C(=O)O)cc1	none
O=[N+]([O-])c1ccc(Nc2cccc(F)c2)nc1	GRIN3A LBD mod 24.9
Cc1ccc([C@H]2C(C(=O)O)=CC[C@@H](c3ccc(Cl)cc3)N2S(=O)(=O)c2ccccc2C)cc1	Mot1-301 SUMO 341.5 (no result: AI-2 QS mod)
O=C(Cn1cccc1C(=O)c1ccccc1)NCCc1ccc(Cl)cc1	Mot1-301 SUMO 314
CC(=O)Nc1nc(C)c(CCC2OCCO2)c(=O)[nH]1	GRIN3A LBD mod 12
Cc1ccc(NC(=O)COc2ccc(/C(N)=N/O)cc2)cc1C	GRIN3A LBD mod 14.4
CCCCN1CC(COCc2ccccc2)Oc2cccc(Oc3ccc(C(C)C)cc3)c2S1(=O)=O (stereo not given)	none (no result: AHR act, AI-2 QS mod, NTR1 agonist, Mot1-301 SUMO)
Cc1ccc(NN=C2c3ccccc3-c3ccccc32)cc1	AHR act 68
O=C(Nc1cccc(Cl)c1)Nc1cccc(Cl)c1	GRIN3A LBD mod 33 (no result: AI-2 QS mod)
CC1CCCN(C(=O)c2ccc(-c3ccccc3Cl)o2)C1 (stereo not given)	none
CCn1cc(C2=NC(C(C)C)CO2)c2ccccc21 (stereo not given)	AHR act 53.1
Cc1nc2ccccc2c2oc(C(=O)NC3CC3)cc12	AHR act 65
COc1oc(C(=O)NC2CCCCC2)c(-c2ccc(Cl)cc2)c1S(=O)(=O)c1ccccc1	none (no result: AHR act, AI-2 QS mod, NTR1 agonist, Mot1-301 SUMO)
COc1ccc(N2C(=O)CN=C2Nc2nc(C)cc(C)n2)cc1	AHR act 76
O=c1[nH]c(CS(=O)(=O)c2ccccc2)nc2ccccc12	AHR act 74.0
COc1cc(OC)cc(-c2c(-c3cccs3)c3cc(Br)ccc3n2C)c1	none (no result: AI-2 QS mod)
Nc1ncnc2c1ncn2[C@@H]1O[C@H](C(=O)N(CCC2=CCCCC2)CC2CC2)[C@@H](O)[C@H]1O	none (no result: AHR act, AI-2 QS mod, GRIN3A LBD mod, NTR1 agonist, Mot1-301 SUMO)
O=C(Nc1cc(Cl)ccc1-n1cncn1)c1ccc(Br)o1	AHR act 60.7
Nc1cc(=O)[nH]c(SCC(=O)NNC(=O)Cc2ccccc2)n1	Mot1-301 SUMO 333.3
Cc1cccc(C(=O)NCC(=O)NNC(=O)c2ccccc2O)c1	GRIN3A LBD mod 14
O=C(NN=Cc1cc(Cl)ccc1[N+](=O)[O-])c1ccco1	none (no result: AHR act, AI-2 QS mod, NTR1 agonist, Mot1-301 SUMO)
CC(=O)NCC(=O)N(C)C(C(=O)Nc1ccc2c(c1)OCCO2)c1ccc(C)cc1 (stereo not given)	none
COc1ccc(OC)c(S(=O)(=O)Nc2ccc3[nH]c(=O)[nH]c3c2)c1	none
C=CCOc1cccc(C(=O)/C=C2/C(=O)Nc3ccccc32)c1	NTR1 agonist 66
CCCCN1C(=O)C(CC(=O)NCc2ccco2)CC(C(=O)N(CC)CC)=C1C (stereo not given)	none (no result: AHR act, AI-2 QS mod, GRIN3A LBD mod, NTR1 agonist, Mot1-301 SUMO)
Cn1c(=O)c2c(nc(NCCCO)n2C/C=C/c2ccccc2)n(C)c1=O	Cardio protect 62
Cc1nnc(-c2cccc(Br)c2)c2cn(-c3ccc(Br)cc3)nc12	AHR act 89
COc1cccc(NC(=O)Nc2ccc3c(c2)nc(C)n3C)c1	none
COc1cc2c3nnc(-c4ccc(F)cc4)c-3cn(Cc3ccc(F)cc3)c2cc1OC	NTR1 agonist 84
COc1cc2c(C#CCCO)c(-c3ccc(C#N)cc3)oc(=O)c2cc1OC	none (no result: AI-2 QS mod)
CC1CCN(c2nc3c(c(=O)n(C)c(=O)n3C)n2CCSc2nc3ccccc3o2)CC1	none (no result: AHR act, Cardio protect, GRIN3A LBD mod, NTR1 agonist, Mot1-301 SUMO)
O=C1C=C(c2cc(C(F)(F)F)cc(C(F)(F)F)c2)C[C@@H](c2ccc(Cl)cc2)C1	GRIN3A LBD mod 13 (no result: AI-2 QS mod)
